Shown are actives, neighbours in structure and some others; about 1.8% of the full set was active somewhere.
FPRL1 ligand – human FPRL1 ligand, with FPR counter-screen | hit rate 0.3% among 24,000 | P25090 | inhibition, % (concentration not given with the values) | FPRL1-expressing cells, fluorescent ligand binding inhibition, flow cytometry;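 further: 0% = buffer alone and 100% = receptor blocker peptide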
VLA-4 antagonist – inhibition of LDV-FITC ligand binding to human VLA-4 integrin; Jurkat cells, LDV-FITC binding with Mn2+, flow cytometry; 100% = Mn2+-driven binding gain fully reversed; inhibition, % at 10 µM (by protocol); hit rate 0.2% among 24,000; AID 529;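 active means inhibition above 50%; inconclusive means compound itself fluorescent, judged against control cell fluorescence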;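 further: 0% = Mn2+ stimulated cells lacking compound and 100% = ligand binding without Mn2+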
Target sequence (P13612 whole entry, looked up): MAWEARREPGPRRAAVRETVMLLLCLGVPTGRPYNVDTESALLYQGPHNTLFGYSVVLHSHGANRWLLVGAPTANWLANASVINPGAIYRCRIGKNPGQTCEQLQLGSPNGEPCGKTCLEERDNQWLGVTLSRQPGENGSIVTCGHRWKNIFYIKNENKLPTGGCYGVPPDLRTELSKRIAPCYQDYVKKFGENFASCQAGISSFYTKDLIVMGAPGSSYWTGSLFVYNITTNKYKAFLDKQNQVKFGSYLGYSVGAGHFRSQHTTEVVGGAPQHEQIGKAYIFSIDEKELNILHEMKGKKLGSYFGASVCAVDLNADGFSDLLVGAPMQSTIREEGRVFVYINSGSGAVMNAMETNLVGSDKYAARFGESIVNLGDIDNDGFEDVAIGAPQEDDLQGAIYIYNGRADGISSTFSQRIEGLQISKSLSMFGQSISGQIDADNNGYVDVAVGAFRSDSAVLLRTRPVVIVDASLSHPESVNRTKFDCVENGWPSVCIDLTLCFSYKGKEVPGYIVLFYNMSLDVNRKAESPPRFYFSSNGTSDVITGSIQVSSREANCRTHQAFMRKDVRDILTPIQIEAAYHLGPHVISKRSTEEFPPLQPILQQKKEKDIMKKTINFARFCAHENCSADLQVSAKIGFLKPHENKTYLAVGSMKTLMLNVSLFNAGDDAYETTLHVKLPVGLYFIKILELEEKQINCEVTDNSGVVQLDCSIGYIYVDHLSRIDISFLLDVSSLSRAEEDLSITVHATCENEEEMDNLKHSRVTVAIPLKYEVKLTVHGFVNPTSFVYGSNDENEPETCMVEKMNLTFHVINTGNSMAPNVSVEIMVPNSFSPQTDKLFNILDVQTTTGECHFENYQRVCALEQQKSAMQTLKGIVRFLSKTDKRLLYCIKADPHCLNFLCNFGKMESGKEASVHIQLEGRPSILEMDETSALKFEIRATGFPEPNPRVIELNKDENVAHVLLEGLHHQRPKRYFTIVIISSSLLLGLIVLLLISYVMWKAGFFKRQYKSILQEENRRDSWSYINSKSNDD
VLA-4 agonist – allosterically activates the human VLA-4 integrin; 24,000 tested, under 10 active; Jurkat cells, LDV-FITC binding, flow cytometry; activation, % at 10 µM (by protocol);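 active means fluorescent ligand binding to cells raised by more than 40% of the manganese-induced maximum; inconclusive means compound's own fluorescence above 85% of the ligand control signal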;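 further: 0% = ligand binding without compound and 100% = manganese-stimulated maximal binding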
Autofluor Jurkat – counter-screen for VLA-4 integrin: compound autofluorescence in Jurkat cells | hit rate 0.61% among 24,000 | flow cytometry; hits give high values; 1 = vehicle-only cell background | fluorescence ratio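 (tested at 10 µM compound in the well)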 | AID 576;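 active means fluorescence ratio above 2.44, which is 1 plus 3 SD of all ratios; inconclusive means signal too bright to measure linearly, ratio around 10 or more; inactive means fluorescence ratio below 2.44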;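 further: green fluorescence of cells measured with 488 nm excitation and 530 nm emission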
FPR binder – human FPR ligand, with FPRL1 counter-screen | AID 440 | inhibition, % (test concentration not listed) | hit rate 0.74% among 24,000 | P21462 | FPR-expressing cells, fluorescent ligand binding, flow cytometry;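 further: 0% = buffer wells and 100% = receptor blocker peptide wells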
Numbers without * were called inactive; ? = inconclusive; . = not tested or not shown. Unless noted, no stated cut-off is given here; in the data, active means inhibition above about 30%; inconclusive means no clear call, values can overlap the other calls; inactive means below that.

SMILES	FPRL1 ligand	VLA-4 antagonist	VLA-4 agonist	Autofluor Jurkat	FPR binder
CCOCC(=O)Nc1c(C(=O)OCC)oc2ccccc12	9.9	7.0	1.0	1.1	-2.1
COc1ccc(OC)c(C2C(C(=O)c3cccs3)=C(O)C(=O)N2c2cc(C)on2)c1 (configuration not stated)	-0.5	.	.	.	56.2*
COc1cc2c(cc1OC)C(C)N(C(=O)c1cc3n(n1)C(C(F)(F)F)CC(c1ccco1)N3)CC2 (configuration not stated)	-4.6	12.0	-14.0	1.01	-5.5
Cc1cccn2c(=O)c3cc(C(=O)N(C)C)n(C)c3nc12	-2.2	?	?	3.09*	-2.5
Cc1nc2ccc(F)cc2cc1C(=O)NCC1CCCO1 (configuration not stated)	-4.5	?	?	3.42*	-4.3
COc1ccc(-c2cn3cccnc3n2)cc1NC(=O)C1CC1	75.5*	28.0	-6.0	1.09	-3.5
CC1CCCN(CCCNC(=O)c2coc3nc4ccccc4nc23)C1 (configuration not stated)	-11.0	?	?	4.67*	-4.3
O=C(CCn1c(=O)oc2ccccc21)N1CCN(c2ccccc2F)CC1	-1.9	-12.0	0.0	1.05	-1.6
CCc1cc2c(CN3CCN(CCO)CC3)cc(=O)oc2cc1O	2.7	-1.0	-3.0	1	-8.9
CCCOc1ccc(C2C(C(=O)c3ccco3)=C(O)C(=O)N2CCN2CCOCC2)cc1OC (configuration not stated)	-4.5	.	.	.	20.0
COCCCN1C(=O)C(=O)/C(=C(/O)c2ccccc2)C1c1ccc2c(c1)OCO2 (configuration not stated)	-0.1	.	.	.	53.9*
CCOC(=O)c1cccc(NC(=O)Cn2cnc3c2c(=O)n(C)c(=O)n3C)c1	10.0	0.5	-5.5	1.02	-0.2
COCCCN1C(=O)C(=O)/C(=C(/O)c2ccccc2)C1c1ccc(N(C)C)cc1 (configuration not stated)	1.0	.	.	.	15.2
Cc1ccc(-c2noc(CCC(=O)N3CCCc4ccccc43)n2)cc1	0.8	?	?	1.09	-0.7
COc1ccc(-c2cc(C(F)(F)F)nc(N3CCN(Cc4ccccc4)CC3)n2)cc1OC	74.9*	-3.0	-4.0	1.11	7.7

Assay outcomes from PubChem.
